Data on 8 compounds can be found in PubChem BioAssay (Tox21).

A number with no mark means an inactive call. Records with an inconclusive call do not appear. Activity calls are given as the source filed them. Unless noted, calls come from the whole dose curve; as a rule, active = well fitted curve in the direction sought with a large enough effect in the repeat runs; inconclusive = weak or mixed curves; inactive = no such curve, though single readings can be large; an effect the other way counts as inactive or inconclusive.

Assay [1] is described as follows: qHTS assay to identify small molecule agonists of the estrogen receptor alpha (ER-alpha) signaling pathway in the presence of an antagonist - cell viability counter screen (AID 1259386).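 Note: series mostly up to about 92 µM; cells exposed to compounds for 22 h at 37 °C before the viability read; nearly all actives have a fitted effect of over 30% in size.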 The method, boiled down:
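Read-out: CellTiter-Fluor fluorescence after 1hr reagent incubation, measured in the same wells as the luciferase readout. VM7Luc4E2 cells were exposed to 15 compound concentrations with 10.0nM ICI-182,780 for 22hr at 37C.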
Background: In qHTS, concentration-response curves come from the screen itself.

For assay [2], the target named is Progesterone receptor (Homo sapiens) (UniProt P06401). Briefly: qHTS assay to identify small molecule agonists of the progesterone receptor (PR) signaling pathway (AID 1346784; calls by dose curve; note: nearly all actives have a fitted effect of over 30% in size). Summed up:
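Reporter assay, GripTite PR-UAS-bla HEK 293T cells: 16 hr exposure to DMSO-dissolved compounds at 37C, 5% CO2, in steroid-depleted (2% charcoal-stripped FBS) medium; beta-lactamase measured by FRET fluorescence.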

Assay [3] shares this target. The experiment in a line: qHTS assay to identify small molecule antagonists of the progesterone receptor (PR) signaling pathway (AID 1346795; active = well fitted inhibition curve with a large enough effect in the signal ratio in the repeat runs, not every such curve was filed as active; the % refers to the signal ratio). Summed up: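 Stimulus R5020 at 1 nM final; cells HEK293T PR-UAS-bla; medium with 2% charcoal-stripped FBS; compound exposure 16 hr at 37C, 5% CO2; detection by FRET beta-lactamase substrate, 2 hr, room temperature.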
Assay [4] in a line: qHTS assay to identify small molecule antagonists of the progesterone receptor (PR) signaling pathway - cell viability counter screen (AID 1346798). Note: series mostly up to about 92 µM; nearly all actives have a fitted effect of over 50% in size. Summed up:
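In the same plates used for the beta-lactamase readout, cell viability of compound- and R5020-treated PR-UAS-bla HEK293T cells (16 hr, 37C) was assessed by CellTiter-Glo luminescence.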

Assay [5] can be described thus: qHTS assay to identify small molecule agonists of the progesterone receptor (PR) signaling pathway - cell viability counter screen (AID 1346799; calls by dose curve; note: nearly all actives have a fitted effect of over 45% in size). Summed up: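 Multiplexed viability read: CellTiter-Glo luminescence, 30 min RT, following LiveBLAzer FRET measurement on PR-UAS-bla HEK293T cells exposed to compounds 16 hr.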
The nature of assay [6]: qHTS assay to identify small molecule antagonists of the TGF-beta/Smad signaling pathway - cell viability counter screen (AID 1346824). Note: nearly all actives have a fitted effect of over 50% in size. Summed up:
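Cytotoxicity counter-screen run in the same wells as the beta-lactamase Smad reporter read: CellTiter-Glo luminescence after 30 min at room temperature. HEK 293T SBE-bla cells had 5 hr compound exposure at 37 C with TGF-beta1 (0.25 ng/mL stock).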

The nature of assay [7]: qHTS assay to identify small molecule agonists of the TGF-beta/Smad signaling pathway - cell viability counter screen (AID 1346829). Note: top concentration of the series differs between compounds; nearly all actives have a fitted effect of over 45% in size. Summed up: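 CellTiter-Glo luminescence readout; SBE-bla HEK 293T cells, overnight plating, compound 5 hr at 37 C/5% CO2, then bla substrate 2 hr RT, then CellTiter-Glo 30 min RT.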
Assay [8] in a line: qHTS assay to identify small molecule agonists of the TGF-beta/Smad signaling pathway (AID 1346859; active = well fitted activation curve with a large enough effect in the signal ratio in the repeat runs, not every such curve was filed as active; the % refers to the signal ratio; note: series mostly up to about 77 µM). The method, boiled down: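 Screening used HEK 293T SBE-bla cells at 4,000/well. Test agents: 5 hr, 37 C. Detection: FRET substrate, 2 hr RT, then excitation 405 nm with emissions at 460 and 530 nm.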
The nature of assay [9]: Human pregnane X receptor (PXR) small molecule agonists, qHTS cell viability counter screen (AID 1346977). Note: nearly all actives have a fitted effect of over 50% in size. Summed up: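 In each well, the PXR reporter HepG2 line was checked for viability: CellTiter-Fluor reagent added 23hr post-dosing, fluorescence read after 1hr incubation at 37C.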
A short description of assay [10]: Caspase-3/7 induction in HepG2 cells by small molecules, qHTS assay (AID 1346978). Note: nearly all actives have a fitted effect of over 15% in size. The method, boiled down:
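Caspase-3/7 induction was measured by Caspase-Glo 3/7 luminescence (30 min, room temperature) after a 17 hr compound exposure of wild-type HepG2 cells seeded at 2,000 per well and pre-incubated 5 hr.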

A short description of assay [11]: Caspase-3/7 induction in CHO-K1 cells by small molecules, qHTS cell viability counter screen (AID 1346979). Note: nearly all actives have a fitted effect of over 35% in size. Summed up:
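Following a 5hr settling period, CHO-K1 cells at 1,500 per well received DMSO-dissolved compounds. Cell viability was quantified 16hr later by CellTiter-Fluor fluorescence, measured after 1hr with reagent at 37C.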

A short description of assay [12]: Caspase-3/7 induction in CHO-K1 cells by small molecules, qHTS assay (AID 1346980). Note: nearly all actives have a fitted effect of over 15% in size. Summed up: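 Luminescent Caspase-Glo 3/7 read (30min, room temperature) quantified apoptosis induction. Cells were wild-type CHO-K1, treated with compound for 17hr at 37 C and 5% CO2.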
Assay [13] in a line: Caspase-3/7 induction in HepG2 cells by small molecules, qHTS cell viability counter screen (AID 1346981). Note: series mostly up to about 92 µM; nearly all actives have a fitted effect of over 30% in size. The method, boiled down: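 Fluorescence read-out of live-cell protease activity (CellTiter-Fluor) after 1 hr with reagent. This was measured in the same wells as the caspase-3/7 luminescence, on HepG2 cells exposed to DMSO-dissolved compounds for 16 hr at 37 C.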
For assay [14], the target named is Nuclear receptor subfamily 1 group I member 2 (Homo sapiens) (UniProt O75469). Briefly: Human pregnane X receptor (PXR) small molecule agonists, qHTS assay (AID 1346982). Note: nearly all actives have a fitted effect of over 35% in size. Note: potency is the fitted concentration of half-maximal effect. The method, boiled down:
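HepG2 PXR-Luc reporter line, 5% charcoal-stripped FBS; 5 hr pre-incubation, compound (DMSO) 24 hr at 37 C/5% CO2; ONE-Glo 30 min RT; luminescence read-out.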

The target in assay [15] is Acetylcholinesterase (Homo sapiens) (UniProt P22303). The experiment in a line: Acetylcholinesterase (AChE) small molecule antagonists: colormetric cell-based qHTS assay (AID 1347395; calls by dose curve; note: nearly all actives have a fitted effect of over 30% in size; note: potency is the fitted concentration of half-maximal effect). Summed up: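 After overnight attachment at 37 C, SH-SY5Y cells get 30 min compound exposure; detection cocktail (acetylthiocholine, DTNB) then incubates 90 min at 37 C, and absorbance reflects AChE-generated thiocholine.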
Sequence of Acetylcholinesterase (Homo sapiens) (P22303 whole entry, looked up): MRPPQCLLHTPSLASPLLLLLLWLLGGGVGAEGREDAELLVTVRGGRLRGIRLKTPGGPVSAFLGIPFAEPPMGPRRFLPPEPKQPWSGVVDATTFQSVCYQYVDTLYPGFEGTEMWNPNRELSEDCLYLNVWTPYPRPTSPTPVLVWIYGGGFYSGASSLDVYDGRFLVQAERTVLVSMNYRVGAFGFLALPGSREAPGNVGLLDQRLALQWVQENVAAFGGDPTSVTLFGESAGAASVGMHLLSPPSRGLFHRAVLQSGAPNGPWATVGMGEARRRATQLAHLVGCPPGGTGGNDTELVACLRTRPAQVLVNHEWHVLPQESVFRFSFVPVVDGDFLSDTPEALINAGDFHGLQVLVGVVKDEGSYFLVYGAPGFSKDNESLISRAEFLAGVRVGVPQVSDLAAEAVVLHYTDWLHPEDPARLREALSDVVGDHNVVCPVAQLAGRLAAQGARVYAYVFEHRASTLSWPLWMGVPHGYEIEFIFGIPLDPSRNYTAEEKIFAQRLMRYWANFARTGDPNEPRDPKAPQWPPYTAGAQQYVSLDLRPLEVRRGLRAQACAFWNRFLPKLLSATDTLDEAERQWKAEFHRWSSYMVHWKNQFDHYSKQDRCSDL

Assay [16] addresses Thyrotropin-releasing hormone receptor (Homo sapiens) (UniProt P34981). Briefly: qHTS assay to identify small molecule antagonists of the thyrotropin-releasing hormone receptor (TRHR) signaling pathway (AID 1346877; active = well fitted inhibition curve with a large enough effect in the repeat runs, not every such curve was filed as active; note: series mostly up to about 51 µM). The method, boiled down:
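HEK293/TRHR cells, 18 h, 37 °C; Ca2+ dye 2 h; cpd 5 min RT; TRH 1 nM final; fluorescence read 3 min, 1 s intervals; 15 concs, triplicate.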

The target is the same in assay [17]. Briefly: qHTS assay to identify small molecule agonists of the thyrotropin-releasing hormone receptor (TRHR) signaling pathway (AID 1346891; calls by dose curve; note: series mostly up to about 58 µM). Summed up:
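Readout was intracellular calcium fluorescence in TRHR-Hek293 cells. Cells were incubated 18 h, dye-loaded 2 h at 37 °C, and treated with compound in agonist mode.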

Assay [18] has as its target Nuclear receptor subfamily 1 group I member 2 (Rattus norvegicus) (UniProt Q9R1A7). The experiment in a line: Rat pregnane X receptor (rPXR) activation by small molecules, qHTS assay (AID 1346983). Note: nearly all actives have a fitted effect of over 20% in size. To be noted: rPXR luciferase reporter cells, One-Glo luminescence, 24 h; stronger effect = higher value. The method, boiled down: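 Luminescent readout (One-Glo luciferase, 30 min room temperature) followed 24 hr compound treatment at 37 C of rPXR cells plated 2,000 per well and preincubated 5hr; qHTS format with compounds delivered in DMSO.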

Assay [19] addresses Nuclear receptor subfamily 1 group I member 2 (Homo sapiens) (UniProt O75469). The experiment in a line: CYP3A4 induction through human pregnane X receptor (PXR) by small molecules, qHTS assay (AID 1346984). Note: nearly all actives have a fitted effect of over 40% in size. The method, boiled down:
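HepG2-derived DPX-2 line carrying PXR plus a CYP3A4-promoter luciferase reporter; cells plated 5 hr, compound-exposed 24 hr at 37C. CYP3A4 activity probed with 3uM (final) Luciferin-IPA for 3hr, then luciferase read after One-Glo.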

For assay [20] the target is unchanged. Briefly: Human pregnane X receptor (PXR) activation by small molecules, qHTS assay (AID 1346985). Note: nearly all actives have a fitted effect of over 40% in size. The method, boiled down: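 DPX-2 cells (HepG2 co-transfected with a PXR response element and a CYP3A4-promoter luciferase construct) were seeded at 2,000 per well, rested 5 hr at 37C, then exposed to DMSO-dissolved compounds for 24 hr. Activation was read as luciferase luminescence.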
% is set by controls: 0 for no effect and ±100 for the full control effect.

Sequence of Progesterone receptor (Homo sapiens) (P06401 whole entry, looked up): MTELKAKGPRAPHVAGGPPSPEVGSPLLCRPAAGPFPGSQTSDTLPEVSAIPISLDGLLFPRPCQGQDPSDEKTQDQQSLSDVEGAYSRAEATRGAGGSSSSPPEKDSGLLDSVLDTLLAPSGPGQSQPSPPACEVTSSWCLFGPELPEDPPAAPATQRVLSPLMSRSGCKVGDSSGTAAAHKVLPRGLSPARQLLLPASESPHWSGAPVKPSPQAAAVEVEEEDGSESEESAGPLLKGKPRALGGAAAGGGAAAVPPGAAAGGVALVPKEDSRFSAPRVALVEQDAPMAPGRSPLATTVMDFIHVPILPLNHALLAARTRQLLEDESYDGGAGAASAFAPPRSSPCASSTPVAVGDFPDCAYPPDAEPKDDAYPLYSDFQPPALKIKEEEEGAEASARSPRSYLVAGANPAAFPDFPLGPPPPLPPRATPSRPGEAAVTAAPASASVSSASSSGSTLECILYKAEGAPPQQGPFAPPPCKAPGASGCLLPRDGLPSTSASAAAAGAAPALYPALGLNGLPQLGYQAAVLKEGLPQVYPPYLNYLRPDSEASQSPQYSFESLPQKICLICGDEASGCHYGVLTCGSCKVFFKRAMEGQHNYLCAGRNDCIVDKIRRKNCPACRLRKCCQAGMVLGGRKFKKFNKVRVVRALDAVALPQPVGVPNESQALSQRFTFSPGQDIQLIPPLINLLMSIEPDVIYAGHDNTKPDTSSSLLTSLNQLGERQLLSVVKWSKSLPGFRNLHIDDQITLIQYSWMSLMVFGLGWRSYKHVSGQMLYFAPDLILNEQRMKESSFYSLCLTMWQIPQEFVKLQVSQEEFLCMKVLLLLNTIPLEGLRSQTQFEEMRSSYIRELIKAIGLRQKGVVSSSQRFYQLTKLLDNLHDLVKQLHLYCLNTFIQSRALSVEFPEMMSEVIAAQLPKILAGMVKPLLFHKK
Sequence of Thyrotropin-releasing hormone receptor (Homo sapiens) (P34981 whole entry, looked up): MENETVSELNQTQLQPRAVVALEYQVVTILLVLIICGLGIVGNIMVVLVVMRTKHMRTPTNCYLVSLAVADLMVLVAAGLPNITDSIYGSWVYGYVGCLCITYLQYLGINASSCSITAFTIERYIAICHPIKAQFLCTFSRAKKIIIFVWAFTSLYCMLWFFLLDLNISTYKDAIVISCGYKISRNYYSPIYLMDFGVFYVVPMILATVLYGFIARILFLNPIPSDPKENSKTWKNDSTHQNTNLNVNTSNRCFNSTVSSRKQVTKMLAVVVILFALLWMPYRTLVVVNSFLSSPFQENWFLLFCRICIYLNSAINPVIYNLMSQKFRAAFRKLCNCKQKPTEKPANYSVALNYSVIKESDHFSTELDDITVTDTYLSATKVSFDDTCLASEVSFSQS
Sequence of Nuclear receptor subfamily 1 group I member 2 (Homo sapiens) (O75469 whole entry, looked up): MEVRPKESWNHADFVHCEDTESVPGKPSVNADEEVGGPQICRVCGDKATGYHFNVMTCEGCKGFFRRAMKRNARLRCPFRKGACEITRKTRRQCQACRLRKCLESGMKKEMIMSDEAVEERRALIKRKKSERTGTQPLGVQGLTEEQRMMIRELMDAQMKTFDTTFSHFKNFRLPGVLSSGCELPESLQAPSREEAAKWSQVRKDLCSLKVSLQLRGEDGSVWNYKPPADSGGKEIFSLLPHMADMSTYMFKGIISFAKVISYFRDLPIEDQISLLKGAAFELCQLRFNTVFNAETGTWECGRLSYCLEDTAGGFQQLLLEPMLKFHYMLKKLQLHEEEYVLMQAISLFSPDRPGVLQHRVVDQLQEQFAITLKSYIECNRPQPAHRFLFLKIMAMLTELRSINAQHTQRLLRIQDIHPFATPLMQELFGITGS
Sequence of Nuclear receptor subfamily 1 group I member 2 (Rattus norvegicus) (Q9R1A7 whole entry, looked up): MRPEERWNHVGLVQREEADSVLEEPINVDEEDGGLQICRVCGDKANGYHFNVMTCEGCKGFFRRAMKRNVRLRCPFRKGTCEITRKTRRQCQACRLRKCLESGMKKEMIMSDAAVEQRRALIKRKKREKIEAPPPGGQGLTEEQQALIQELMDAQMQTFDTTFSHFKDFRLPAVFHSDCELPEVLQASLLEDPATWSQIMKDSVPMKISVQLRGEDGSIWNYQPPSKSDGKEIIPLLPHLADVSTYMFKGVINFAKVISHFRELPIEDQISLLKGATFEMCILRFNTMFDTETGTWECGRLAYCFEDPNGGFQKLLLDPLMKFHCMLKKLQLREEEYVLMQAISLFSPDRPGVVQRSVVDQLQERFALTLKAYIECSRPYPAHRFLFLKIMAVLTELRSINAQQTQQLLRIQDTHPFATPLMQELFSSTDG

With `COC(=O)Cc1ccccc1`, the Potency result in [1], in assay [2], in assay [3], in assay [4], in assay [5] and in assay [6] was “inactive” each time. For the same compound, the Potency result in assay [7], in assay [9], in [10], in assay [11], in [12] and in [13] was “inactive” each time. Further, the Potency result in [14] and in assay [15] was “inactive” throughout. In assay [8], the outcome was inactive.

Turning to `C=C(C)C(=O)OCCCCOC(=O)C(=C)C`, the Potency result in [1], in assay [2], in assay [3], in [4], in assay [5] and in assay [6] was “inactive” in each case. Moreover, the Potency result in assay [7], in [16], in assay [9], in [10], in assay [11] and in assay [12] was “inactive” throughout. Further, the Potency entry in [13], in [14] and in assay [15] was “inactive” throughout. The call in assay [8] and in assay [17] was inactive.

On to `CCC(C)Cl` (stereo unspecified), for which the Potency entry in [1], in [2], in assay [3], in assay [4], in assay [5] and in assay [6] was “inactive” throughout. Further, the Potency result in assay [7], in assay [16], in [9], in assay [10], in [11] and in assay [12] was “inactive” each time. Moreover, the Potency entry in assay [13], in [14] and in assay [15] was “inactive” throughout. Besides, the outcome in assay [8] and in assay [17] was inactive.

As to `CCOC(C(=O)OCCN(C)C)(c1ccccc1)c1ccccc1`, the Potency entry in [1], in [2], in assay [3], in [4], in [5] and in assay [6] was “inactive” throughout. The Potency entry in assay [7], in assay [16], in assay [10], in assay [11], in assay [12] and in assay [13] was “inactive” in each case. Moreover, the Potency result in [15] is “inactive”. Moreover, the compound was called inactive in assay [8] and in assay [17]. Also, in assay [14], the Potency is 13.3 µM (active).

`O=CC=O`: the Potency entry in assay [1], in [2], in [3], in assay [4], in [5] and in [6] was “inactive” each time. Moreover, the Potency result in assay [7], in [9], in assay [10], in assay [11], in assay [12] and in [13] was “inactive” each time. Moreover, the Potency result in [14], in [20] and in assay [15] was “inactive” each time. In addition, the result in assay [8] and in assay [19] was inactive. Also, the max activation in assay [18] is -4.84%.

Take `Cc1nc(N(C)C)nc(OC(=O)N(C)C)c1C`: the Potency entry in assay [1], in assay [2], in assay [3], in assay [4], in [5] and in assay [6] was “inactive” throughout. Further, the Potency result in assay [7], in assay [16], in [9], in assay [10], in assay [11] and in assay [12] was “inactive” in each case. In addition, the Potency result in [13] and in assay [14] was “inactive” in each case. Moreover, the call in [8] and in assay [17] was inactive. Besides, the Potency in assay [15] is 11.2 µM (active).

On to `O=C(O)c1ccc(=O)[nH]c1`, for which the Potency entry in assay [1], in [2], in assay [3], in assay [4], in assay [5] and in [6] was “inactive” in each case. The Potency result in [7], in [16], in assay [9], in assay [10], in assay [12] and in assay [13] was “inactive” each time. In addition, the Potency result in assay [14] and in [15] was “inactive” each time. Moreover, the outcome in [8] and in assay [17] was inactive.

Turning to `O=C1NC(=O)C(=O)C(=O)N1`, the Potency result in assay [1], in [2], in assay [3], in assay [4], in assay [5] and in assay [6] was “inactive” throughout. Besides, the Potency result in assay [7], in assay [9], in assay [10], in assay [11], in [12] and in [13] was “inactive” in each case. The Potency result in assay [14] and in assay [15] was “inactive” each time. The compound was called inactive in [8].
